Assay results as given in PubChem BioAssay.
“And” between values parts separate entries of the source, which are not always exact repeats. Identical values can stand only once. Records with an inconclusive call do not appear. The source made the active and inactive calls. Unless noted, how the calls were made is not given here.

Assays:
[1] = system: Aerobactin synthetase IucA (Klebsiella pneumoniae, hypervirulent); experiment: IucA enzyme inhibition, biochemical, LOPAC library, absorbance readout (AID 1346212); settings: IucA enzyme assay, absorbance (OD) readout; stronger effect = lower value;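 tested at 8 µM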;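 further: 100% = no compound wells and 0% = no enzyme wells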
[2] = sensitizers of A549 cells to miR-34 induction, primary screen, imaging, A549 dox-inducible miR-34, nuclei and caspase counts (AID 1347080;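 active means compounds whose cell count with miR-34 switched on is under 0.7 times the count with it off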); settings: A549 miR-34 inducible, Hoechst nuclei count, 48 h
[3] = circadian clock period modulators, cell-based, LOPAC library, luminescence reporter (AID 2774); settings: circadian reporter cells, at 7 µM, actives lie on both sides;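 further: values are relative to mean of DMSO wells on each plate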
[4] = system: Hepatitis C virus NS3 helicase; experiment: HCV NS3 helicase inhibitors, primary screen, biochemical, fluorescence polarization, LOPAC1280 library (AID 687035; in the data active means inhibition above about 37%); settings: Purified HCV NS3 helicase, Cy5-dT15 ssDNA binding fluorescence polarization; stronger effect = higher value; concentration not given here
[5] = Cy5 fluorescence quenching or enhancement artefacts, artefact control for HCV NS3 helicase inhibitor project, biochemical, LOPAC1280 (AID 687037); settings: Cy5-DNA-NS3h complex fluorescence interference counterscreen
[6] = phospholipid biosynthesis inhibitors in animal cells, primary screen, cell-based, LOPAC library, screen 4 (AID 1347384); settings: phospholipid biosynthesis inhibition screen, at 10 µM
[7] = viability rescue of complex I mutant cybrids, primary screen, cell-based, galactose medium, ATP luminescence (AID 1645843;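 active means z-score of at least 1.8 in each of two replicates, scored against plate mean and spread of sample wells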;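 further: positive z means more ATP and so rescue of galactose-driven cybrid death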); settings: complex I mutant cybrid cells, 72 h, stronger effect = higher value
[8] = liver-stage malaria parasite growth inhibition, primary screen, cell-based, HepG2, luciferase luminescence, HepG2 viability (AID 624349; in the data active means parasite load remaining mostly below about 12%, no sharp cut-off; inactive means mostly above about 10%;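 further: 100% = mean of DMSO negative control wells on the same plate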); settings: P. berghei liver stage in HepG2, luciferase luminescence, concentration not given here; parasite load remaining: stronger effect = lower value; viability: measured here: HepG2 viability without parasites
[9] = growth inhibition of DIPG glioma cells, dose response, cell-based, SU-DIPG-XVII, MIPE5.0, CellTiter-Glo, qHTS (AID 1347060; cut-off not given, nearly all actives have AC50 up to about 26 µM;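 further: cells exposed to compound for 48 hours before viability readout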); settings: SU-DIPG-XVII viability, CellTiter-Glo ATP luminescence
[10] = growth inhibition of DIPG glioma cells, dose response, cell-based, SU-DIPG-XIII, MIPE4.0, CellTiter-Glo, qHTS (AID 1347061; cut-off not given, nearly all actives have AC50 up to about 37 µM;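 further: cells exposed to compound for 48 hours before readout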); settings: SU-DIPG-XIII viability, CellTiter-Glo ATP luminescence
[11] = growth inhibition of DIPG glioma cells, dose response, cell-based, JHH-DIPG-1, MIPE4.0, CellTiter-Glo, qHTS (AID 1347062; cut-off not given, nearly all actives have AC50 up to about 27 µM;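 further: cells exposed to compound for two days before readout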); settings: JHH-DIPG-1 viability, CellTiter-Glo ATP luminescence
[12] = growth inhibition of DIPG glioma cells, dose response, cell-based, SU-DIPG-IV, MIPE4.0, CellTiter-Glo, qHTS (AID 1347063; cut-off not given, nearly all actives have AC50 up to about 30 µM;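 further: compound exposure lasted 48 hours before the viability readout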); settings: SU-DIPG-IV viability, CellTiter-Glo ATP luminescence
[13] = growth inhibition of DIPG glioma cells, dose response, cell-based, SU-DIPG-XIII, MIPE5.0, CellTiter-Glo, qHTS (AID 1347064; cut-off not given, nearly all actives have AC50 up to about 23 µM;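 further: cells exposed to compound for 48 hours before the viability read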); settings: SU-DIPG-XIII viability, CellTiter-Glo ATP luminescence
[14] = viability loss in pontine glioma line – cell-based, SU-DIPG-XXV, MIPE5.0, CellTiter-Glo, qHTS, dose response (AID 1347065; cut-off not given, nearly all actives have AC50 up to about 26 µM;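 further: cells exposed to compound for 48 hours before ATP readout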); settings: CellTiter-Glo ATP luminescence
[15] = SU-DIPG-VI glioma cell viability, MIPE4.0 library, CellTiter-Glo luminescence, qHTS (AID 1347066; cut-off not given, nearly all actives have AC50 up to about 30 µM;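 further: cells exposed to compound for 48 hours before readout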); settings: CellTiter-Glo ATP luminescence
[16] = SU-DIPG-XXV glioma cell viability, MIPE5.0 library, qHTS (AID 1347068; cut-off not given, nearly all actives have IC50 up to about 30 µM;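 further: cells exposed to compound for 48 hours before viability readout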)
[17] = inhibitors of Cryptococcus chitosan production, flow cytometry, Cibacron Brilliant Red staining (AID 1347148); settings: Cryptococcus neoformans chitosan, stronger effect = lower value; at 10 µM unless noted;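 further: compound exposure lasted three days at 37 degrees C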
[18] = measured here: relative caspase fold change +Dox/-Dox
[19] = measured here: total cells with miR-34 induction, stronger effect = lower value
[20] = measured here: total cells without miR-34 induction

CCCn1c(C)c(C(=O)c2cccc3ccccc23)c2ccccc21
remaining activity [1]: 107% (inactive)
fold change ([2]; stronger effect = lower value): 0.889 (inactive)
fold change [2, 18]: 1.38
cell count [2, 19]: 5580
cell count [2, 20]: 6280

CNCCc1c[nH]c2ccc(O)cc12
period change [3]: 0.02 h (inactive)
inhibition [4]: -6% (inactive)
fluorescence ratio (interference) [5]: 0.9 (inactive)
remaining activity [1]: 121% (inactive)
fold change ([2]; stronger effect = lower value): 1.03 (inactive)
fold change [2, 18]: 1.46
cell count [2, 19]: 10900
cell count [2, 20]: 10600
outcome [6]: inactive
z-score [7]: 0.2 (inactive)

CN1CCc2cccc(Cl)c2CC1
period change [3]: 0.06 h (inactive)
inhibition [4]: -4% (inactive)
fluorescence ratio (interference) [5]: 1 (inactive)
remaining activity [1]: 114% (inactive)
fold change ([2]; stronger effect = lower value): 1.03 (inactive)
fold change [2, 18]: 1.41
cell count [2, 19]: 9920
cell count [2, 20]: 9620
outcome [6]: inactive
z-score [7]: 0.41 (inactive)

CCn1cnc2c(Nc3cccc(Cl)c3)nc(N[C@@H]3CCCC[C@@H]3N)nc21
period change [3]: 0.275 h (inactive)
parasite load remaining [8]: 33.4% (inactive)
viability [8]: 108%
inhibition [4]: -2% (inactive)
fluorescence ratio (interference) [5]: 0.9 (inactive)
remaining activity [1]: 98.9% (inactive)
fold change ([2]; stronger effect = lower value): 0.982 (inactive)
fold change [2, 18]: 0.968
cell count [2, 19]: 797
cell count [2, 20]: 812
outcome [6]: inactive
z-score [7]: -1.48 (inactive)

C[C@]12CCC3C(CC[C@H]4C[C@H](O)CC[C@]34C)C1CC[C@@H]2C(=O)CO (stereo partly specified)
period change [3]: 0.065 h (inactive)
inhibition [4]: -2% (inactive)
fluorescence ratio (interference) [5]: 1 (inactive)
remaining activity [1]: 121% (inactive)
fold change ([2]; stronger effect = lower value): 1.06 (inactive)
fold change [2, 18]: 0.876
cell count [2, 19]: 10400
cell count [2, 20]: 9790
outcome [6]: inactive
z-score [7]: -0.26 (inactive)

CCCN(CCC)[C@@H]1CCc2ccc(O)cc2C1
period change [3]: 0.12 h (inactive)
inhibition [4]: 0% (inactive)
fluorescence ratio (interference) [5]: 1.1 (inactive)
remaining activity [1]: 125% (inactive)
fold change ([2]; stronger effect = lower value): 0.992 (inactive)
fold change [2, 18]: 1.38
cell count [2, 19]: 9820
cell count [2, 20]: 9900
outcome [6]: inactive
z-score [7]: -0.195 (inactive)

NNC(=O)c1ccc(O)cc1
period change [3]: 0.115 h (inactive)
inhibition [4]: 1% (inactive)
fluorescence ratio (interference) [5]: 1.1 (inactive)
remaining activity [1]: 109% (inactive)
fold change ([2]; stronger effect = lower value): 0.976 (inactive)
fold change [2, 18]: 1.57
cell count [2, 19]: 9790
cell count [2, 20]: 10000
outcome [6]: inactive
z-score [7]: 0.275 (inactive)

C/C=C(/C)C(=O)O[C@H]1C(C)=C2[C@H]([C@@H]1OC(=O)CCCCCCC)[C@@](C)(OC(C)=O)C[C@H](OC(=O)CCC)[C@@]1(O)[C@H]2OC(=O)[C@@]1(C)O
period change [3]: 9.62 h (inactive)
inhibition [4]: -3% (inactive)
fluorescence ratio (interference) [5]: 1 (inactive)
remaining activity [1]: 86.6% (inactive)
AC50 [9]: 52.5 nM (active)
AC50 [10]: 590 nM (active)
AC50 [11]: 46.9 nM (active)
AC50 [12]: 7.43 nM (active)
AC50 [13]: 295 nM (active)
AC50 [14]: 23.5 nM (active)
AC50 [15]: 105 nM (active)
IC50 [16]: 1320 nM (active)
fold change ([2]; stronger effect = lower value): 1.93 (inactive) and 1.56 (inactive)
fold change [2, 18]: 0.132 and 0.916
cell count [2, 19]: 662 and 522
cell count [2, 20]: 343 and 336
fold fluorescence [17]: 5.31 [at 76.8 µM] (inactive)
outcome [6]: inactive
z-score [7]: -1.38 (inactive)

CCCN1CCC[C@H](c2cccc(O)c2)C1
period change [3]: -0.035 h (inactive)
inhibition [4]: -3% (inactive)
fluorescence ratio (interference) [5]: 1 (inactive)
remaining activity [1]: 98.7% (inactive)
fold change ([2]; stronger effect = lower value): 1 (inactive)
fold change [2, 18]: 1.94
cell count [2, 19]: 9710
cell count [2, 20]: 9700
outcome [6]: inactive
z-score [7]: 0.32 (inactive)

C#CCN[C@H](C)Cc1ccccc1
period change [3]: -0.015 h (inactive)
inhibition [4]: -2% (inactive)
fluorescence ratio (interference) [5]: 1 (inactive)
remaining activity [1]: 82% (inactive)
fold change ([2]; stronger effect = lower value): 0.962 (inactive)
fold change [2, 18]: 1.51
cell count [2, 19]: 9640
cell count [2, 20]: 10000
outcome [6]: inactive
z-score [7]: 0.54 (inactive)

NC(=O)c1ccc(OCC(O)CN2CC=C(c3ccc(F)cc3)CC2)cc1 (stereo unspecified)
period change [3]: 0.145 h (inactive)
inhibition [4]: -1% (inactive)
fluorescence ratio (interference) [5]: 0.9 (inactive)
remaining activity [1]: 103% (inactive)
fold change ([2]; stronger effect = lower value): 1.01 (inactive)
fold change [2, 18]: 1.9
cell count [2, 19]: 9620
cell count [2, 20]: 9570
outcome [6]: inactive
z-score [7]: -0.85 (inactive)

CN(C(=O)Cc1ccc(Cl)c(Cl)c1)C(CN1CCCC1)c1cccc(OCC(=O)O)c1 (stereo unspecified)
period change [3]: -0.06 h (inactive)
inhibition [4]: -4% (inactive)
fluorescence ratio (interference) [5]: 1 (inactive)
remaining activity [1]: 103% (inactive)
fold change ([2]; stronger effect = lower value): 1.05 (inactive)
fold change [2, 18]: 1.11
cell count [2, 19]: 10700
cell count [2, 20]: 10200
outcome [6]: inactive
z-score [7]: 0.31 (inactive)
